From PubChem BioAssay (Tox21)
Records with an inconclusive call do not appear. Unmarked numbers belong to inactive results. Calls follow the shape of the dose curve; as a rule, active = well fitted activation curve with a large enough effect in the repeat runs; inconclusive = weak or mixed curves; inactive = flat fitted curve, though single readings scatter.

Assay: A CellTox Green Cytotoxicity Assay to monitor cytotoxicity in HepG2 cells - 16 hour (AID 1224876); also: nearly all actives have a fitted effect of over 45% in size
Details: CellTox Green fluorescence; series mostly up to 76.8 µM; cytotoxicity increase: at the top concentration
Source text: National Center for Advancing Translational Sciences [NCATS]
NIH Chemical Genomics Center [NCGC]
U.S. Environmental Protection Agency [EPA]
National Institutes of Environmental Health Sciences [NIEHS]
National Toxicology Program [NTP]
Cell-based models are critical for drug discovery. Determining the natural cytotoxic effects resulting from test compounds is an essential research activity. A CellTox Green Cytotoxicity Assay to monitor cytotoxicity in real time of continues cell culture during 40 hours of the compound treatment was used to screen Tox21 10K library compounds in HepG2 cells. CellTox Green Cytotoxicity Assay is a nonlytic, homogeneous, biofluorescent method to measure cytotoxicity in cell culture after experimental manipulation. The assay system uses a proprietary asymmetric cyanine dye that is excluded from viable cells but preferentially stains the dead cell's DNA. […] Viable cells produce no appreciable increases in fluorescence. Therefore, the fluorescence signal produced by the binding interaction with dead cell DNA is proportional to cytotoxicity.
The mixture of HepG2 cell suspension and reagents were dispensed at 600cells/6 ul/well in 1536-well tissue culture treated black solid bottom plates using a Multidrop dispenser. After the assay plates were incubated at a 37 C/5% CO2 incubator for 5 hours, 23 nL of compounds dissolved in DMSO, positive and negative controls was transferred to the assay plate by a pintool work station. The plates were incubated at 37 C for 40 hours. The fluorescence intensity were measured at 0h, 8h, 16h, 24h, 32h and 40h time points using ViewLux plate reader during compound treatment.
% is scaled to controls: 0 for no effect and ±100 for the full control effect.

Compound	cytotoxicity increase
CC(O)CN(CCCN(C)C)CCCN(C)C (stereo not given)	-4.66%
CCCCC1CCCCC(=O)O1 (stereo not given)	6.14%
CO	-6.44%
C=C(C)C(=O)OCCCCCCCCCCCCCCCCCC	3.12% [at 15.8 µM]
O=C(O)/C=C/c1ccc(Cn2ccnc2)cc1	-7.38% [at 35.3 µM]
O=C(O)c1ccc[n+]([O-])c1	-3.87% [at 35.3 µM]
CN(C)CCn1nnnc1SCC1=C(C(=O)O)N2C(=O)[C@@H](NC(=O)Cc3csc(N)n3)[C@H]2SC1	2% [at 35.3 µM]
CCN1CCCC1CNC(=O)c1cc(S(N)(=O)=O)ccc1OC (stereo not given)	-0.973%
O=C1C(CCS(=O)c2ccccc2)C(=O)N(c2ccccc2)N1c1ccccc1 (stereo not given)	9.76% [at 35.3 µM]
CCC(=O)Nc1cccc(N)c1	1.27%
C(=C(c1ccccc1)c1ccccc1)c1ccccc1	-5.57%
C1=C\CC/C=C\CC/C=C\CC/1	1.9%
CCCOCC(C)OCC(C)O (stereo not given)	11.3%
C=C(C)C(=O)NCCCN(C)C	-17.4%
NC(=O)c1c(Cl)cccc1Cl	-11.7%
CCC(C(=O)NC(N)=O)c1ccccc1 (stereo not given)	-9.59%
Cc1ccc(N)cc1[N+](=O)[O-]	3.83%
C=CCOCC(O)CS(=O)(=O)O (stereo not given)	0.964%
C=CCSCC1Nc2cc(Cl)c(S(N)(=O)=O)cc2S(=O)(=O)N1 (stereo not given)	-10.2% [at 35.3 µM]
Nc1ncnc2c1ncn2Cc1c(F)cccc1Cl	-14.3% [at 35.3 µM]

Compound	cytotoxicity increase
CCCCC=O	7.44%
CSc1nc(NC2CC2)nc(NC(C)(C)C)n1	4.97%
CCOC(=O)Nc1ccc2c(c1)N(C(=O)CCN1CCOCC1)c1ccccc1S2	-10.4% [at 35.3 µM]
CC(C)(C)N(CCO)CCO	-4.16%
CC(=O)O[C@H](CC(=O)[O-])C[N+](C)(C)C	-10.3%
Nc1nc(F)nc2c1ncn2[C@@H]1O[C@H](CO)[C@@H](O)[C@@H]1O	-13.7% [at 35.3 µM]
COC(C(=O)O)c1ccccc1 (stereo not given)	-0.493%
CCC(=O)c1cccc(Cl)c1	-11.6%
COc1ccc2cc(C=O)ccc2c1	1.78% [at 35.3 µM]
CC1=CC(=O)CCC1	-4.84%
CC1=CCC2C(C1)C2(C)C (stereo not given)	2.55%
CC1=CC(C)C(C=O)C(C)C1 (stereo not given)	-5.1%
c1ccc2cnncc2c1	-1.48%
CCC(=O)/C=C/c1ccc(OC)cc1	-0.726%
Cc1ccccc1C(=O)O	0.768%
OCCCCCCO	-10.9%
CCCCN(CCO)CCO	0.793%
CC(=O)OC(C)(C)C	-6.11%
Cc1ccccc1Br	1.45%
CC(C)CCCC(C)NCCC(C)C (stereo not given)	-5.55% [at 35.3 µM]
